For 2 compounds, inhibition results are on record in PubChem BioAssay AID624100 (ICCB-Longwood Screening Facility, Harvard Medical School, 2012).

Structures are written as SMILES. Some of the results follow. A number with no mark means an inactive call. Active and inactive are the calls of the source.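 The calls were made as follows: active = average inhibition over replicates above about 50%, so the earlier screening hit is confirmed (limit read from the data); inactive = the rest, counted as false positives.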

The test deals with Ubiquitin carboxyl-terminal hydrolase isozyme L5 (Homo sapiens) (UniProt Q9Y5K5). Nature of the test: retest of human UCH37 deubiquitinase inhibitors, confirmation, biochemical, Ub-AMC cleavage rate, fluorescence (AID 624100).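 Also: based on cleavage rate fitted by regression over a 30 min kinetic read; 0% = proteasome plus Ub-AMC and 100% = Ub-AMC without proteasome.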 Particulars: Proteasome-bound UCH37, Ub-AMC cleavage fluorescence; at 20 µM; stronger effect = higher value.
Sequence of Ubiquitin carboxyl-terminal hydrolase isozyme L5 (Homo sapiens) (Q9Y5K5 whole entry, looked up): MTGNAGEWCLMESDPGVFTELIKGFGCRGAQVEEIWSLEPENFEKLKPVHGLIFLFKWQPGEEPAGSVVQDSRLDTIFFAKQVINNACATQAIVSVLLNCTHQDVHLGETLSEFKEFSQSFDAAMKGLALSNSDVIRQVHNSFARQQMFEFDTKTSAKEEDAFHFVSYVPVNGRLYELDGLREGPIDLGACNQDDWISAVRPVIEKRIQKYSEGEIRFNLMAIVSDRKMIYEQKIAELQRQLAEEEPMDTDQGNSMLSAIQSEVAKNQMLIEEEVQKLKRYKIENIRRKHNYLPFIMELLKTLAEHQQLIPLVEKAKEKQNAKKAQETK

Consider `COc1ccc(N2C(=O)/C(=C/c3ccco3)C(=O)NC2=S)cc1`, for which the inhibition was 68.9% (active).

In the case of `CCCCCCCCCCCCn1ccc(=N)cc1`, the inhibition was 40.2%.
